15 sequences from publication PMC3218832 can be followed below.

Targets include RELARELA (p65 homodimer) (Homo sapiens, UniProt Q04206 1-307); p50p50 homodimer (Homo sapiens, UniProt P19838 7-356); RELB subunit;p50 subunit (Homo sapiens;Homo sapiens, UniProt Q01201;P19838 120-401;7-356).
Holding throughout (assay): protein binding microarray; high values mean tight binding
Common to all, as to conditions: dsDNA, one strand shown

The target of a further assay is T1, p52p52 homodimer (Homo sapiens, UniProt Q00653 4-332).
T1 sequence: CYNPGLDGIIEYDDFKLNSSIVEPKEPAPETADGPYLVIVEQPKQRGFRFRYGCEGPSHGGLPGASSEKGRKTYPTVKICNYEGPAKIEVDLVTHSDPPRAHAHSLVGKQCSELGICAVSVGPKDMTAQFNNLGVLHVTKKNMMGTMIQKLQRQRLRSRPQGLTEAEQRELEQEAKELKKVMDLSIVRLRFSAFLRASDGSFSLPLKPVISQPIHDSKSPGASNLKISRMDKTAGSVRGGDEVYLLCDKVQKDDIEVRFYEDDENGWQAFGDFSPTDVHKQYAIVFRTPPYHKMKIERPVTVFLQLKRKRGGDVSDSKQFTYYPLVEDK

For assay [1], the target named is RELA (p65) subunit of heterodimer;p50 subunit (Homo sapiens;Homo sapiens, UniProt Q04206;P19838 1-307;7-356).
RELA (p65) subunit of heterodimer;p50 subunit, sequence (Q04206 1-307, chain 1 of 2): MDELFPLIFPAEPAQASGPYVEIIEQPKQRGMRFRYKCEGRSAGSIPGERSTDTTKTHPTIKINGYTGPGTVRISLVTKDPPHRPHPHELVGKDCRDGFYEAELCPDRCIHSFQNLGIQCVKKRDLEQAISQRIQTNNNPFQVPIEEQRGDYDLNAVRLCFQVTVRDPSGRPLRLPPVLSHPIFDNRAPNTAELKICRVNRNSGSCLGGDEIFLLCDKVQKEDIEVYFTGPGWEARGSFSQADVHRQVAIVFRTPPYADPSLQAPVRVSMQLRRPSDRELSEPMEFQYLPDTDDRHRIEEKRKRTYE
RELA (p65) subunit of heterodimer;p50 subunit, sequence (P19838 7-356, chain 2 of 2): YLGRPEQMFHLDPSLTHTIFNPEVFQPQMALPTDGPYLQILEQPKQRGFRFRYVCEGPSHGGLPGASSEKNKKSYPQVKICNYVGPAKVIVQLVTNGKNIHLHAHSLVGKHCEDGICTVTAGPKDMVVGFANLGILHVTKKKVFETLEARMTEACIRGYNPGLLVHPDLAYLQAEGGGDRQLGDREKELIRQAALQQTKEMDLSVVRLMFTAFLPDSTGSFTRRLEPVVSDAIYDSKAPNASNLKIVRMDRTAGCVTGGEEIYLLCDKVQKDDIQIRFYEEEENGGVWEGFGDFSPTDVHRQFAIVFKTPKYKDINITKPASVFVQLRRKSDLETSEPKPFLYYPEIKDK
Assay [2] deals with RELA (p65) subunit of heterodimer;p52 subunit (Homo sapiens;Homo sapiens, UniProt Q04206;Q00653 1-307;4-332).
The target in the next assay is T2, RELB subunit;p52 subunit (Homo sapiens;Homo sapiens, UniProt Q01201;Q00653 120-401;4-332).
T2 sequence 1: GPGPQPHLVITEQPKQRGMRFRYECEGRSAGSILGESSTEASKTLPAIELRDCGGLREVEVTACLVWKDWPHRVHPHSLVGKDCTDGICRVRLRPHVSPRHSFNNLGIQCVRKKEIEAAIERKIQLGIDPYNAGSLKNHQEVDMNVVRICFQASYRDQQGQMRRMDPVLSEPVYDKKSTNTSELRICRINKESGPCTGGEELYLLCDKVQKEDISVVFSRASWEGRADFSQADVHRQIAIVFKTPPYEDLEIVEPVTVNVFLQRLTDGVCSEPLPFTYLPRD
T2 sequence 2: T1 sequence

Assay [3] deals with C-Rel subunit;p50 subunit (Homo sapiens;Homo sapiens, UniProt Q04864;P19838 1-285;7-356).
The target in assay [4] is T3, C-Rel subunit;p52 subunit (Homo sapiens;Homo sapiens, UniProt Q04864;Q00653 1-285;4-332).
T3 sequence 1: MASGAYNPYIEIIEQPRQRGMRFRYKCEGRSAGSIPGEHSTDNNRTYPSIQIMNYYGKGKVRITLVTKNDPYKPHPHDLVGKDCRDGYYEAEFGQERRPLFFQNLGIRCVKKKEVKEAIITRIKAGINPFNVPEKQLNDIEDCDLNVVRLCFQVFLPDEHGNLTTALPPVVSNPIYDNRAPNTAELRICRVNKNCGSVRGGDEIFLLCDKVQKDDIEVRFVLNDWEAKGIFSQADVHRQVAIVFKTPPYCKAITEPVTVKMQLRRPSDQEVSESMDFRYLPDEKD
T3 sequence 2: T1 sequence

p50p50 homodimer, sequence (P19838 7-356): as the sequence (P19838 7-356, chain 2 of 2) above
RELARELA (p65 homodimer), sequence (Q04206 1-307): as the sequence (Q04206 1-307, chain 1 of 2) above

Take AGAATAATCCT: the binding signal with RELARELA (p65 homodimer) is -0.568 z-score; with p50p50 homodimer it was -1.24 z-score; with p52p52 homodimer, -0.591 z-score; in [1], -0.939 z-score; in assay [2], -0.846 z-score; in the assay with RELB subunit;p50 subunit, -0.98 z-score. Further, the binding signal with RELB subunit;p52 subunit was -0.603 z-score; in assay [3], -0.925 z-score; in assay [4], -0.909 z-score.

Consider CGGGTAGTCCC, for which the binding signal turned out to be 1.24 z-score in the assay with RELARELA (p65 homodimer); 0.936 z-score in the assay with p50p50 homodimer; 1.66 z-score with p52p52 homodimer; 1.36 z-score in assay [1]; 1.23 z-score in assay [2]; 0.735 z-score in the assay with RELB subunit;p50 subunit. For the same sequence, the binding signal in the assay with RELB subunit;p52 subunit came out at 1.17 z-score; in assay [3], 1.09 z-score; in [4], 1.5 z-score.

Consider AAGTGCCTCCC, for which the binding signal with RELARELA (p65 homodimer) is -0.0547 z-score; in the assay with p50p50 homodimer, -1.21 z-score; with p52p52 homodimer it was -0.495 z-score; in assay [1], -0.501 z-score; in [2], -0.793 z-score; with RELB subunit;p50 subunit it was -0.787 z-score. For the same sequence, the binding signal in the assay with RELB subunit;p52 subunit is -0.731 z-score; in assay [3], -1.1 z-score; in [4] it was -0.788 z-score.

Take GGGTTCCTCCT: the binding signal in the assay with RELARELA (p65 homodimer) is -0.196 z-score; with p50p50 homodimer, -1.42 z-score; with p52p52 homodimer it was -0.584 z-score; in [1], -0.636 z-score; in assay [2], -0.6 z-score; with RELB subunit;p50 subunit it was -0.937 z-score. Moreover, the binding signal was -0.638 z-score with RELB subunit;p52 subunit, -0.934 z-score in assay [3] and -0.467 z-score in assay [4].

Consider GGAGACGCCCT, for which the binding signal is -0.954 z-score with RELARELA (p65 homodimer); -1.6 z-score with p50p50 homodimer; -0.72 z-score in the assay with p52p52 homodimer; -0.832 z-score in assay [1]; -0.77 z-score in assay [2]; -1.05 z-score in the assay with RELB subunit;p50 subunit. Also, the binding signal with RELB subunit;p52 subunit was -0.933 z-score; in [3], -1.16 z-score; in assay [4] it was -0.641 z-score.

For AGATACATCCC, the binding signal was -0.0343 z-score with RELARELA (p65 homodimer); -0.79 z-score in the assay with p50p50 homodimer; -0.47 z-score in the assay with p52p52 homodimer; -0.557 z-score in [1]; -0.673 z-score in assay [2]; -0.73 z-score with RELB subunit;p50 subunit. The binding signal was -0.746 z-score with RELB subunit;p52 subunit, -0.981 z-score in assay [3] and -0.677 z-score in [4].

Take AAAATCTTCCC: the binding signal was 1.32 z-score with RELARELA (p65 homodimer); 0.807 z-score with p50p50 homodimer; 0.256 z-score with p52p52 homodimer; 0.764 z-score in [1]; 0.419 z-score in assay [2]; 0.54 z-score in the assay with RELB subunit;p50 subunit. In addition, the figures for the binding signal (with RELB subunit;p52 subunit; in [3]; in [4]) were 0.162 z-score, 1.06 z-score and 0.488 z-score, respectively.

On to GAAGATACCCT, for which the binding signal was -0.565 z-score with RELARELA (p65 homodimer); 0.622 z-score with p50p50 homodimer; 0.0699 z-score in the assay with p52p52 homodimer; 0.217 z-score in assay [1]; 0.0853 z-score in assay [2]; 0.142 z-score with RELB subunit;p50 subunit. The binding signal with RELB subunit;p52 subunit is 0.032 z-score; in assay [3], -0.0626 z-score; in [4], 2.91e-05 z-score.

Turning to CGATTAGTCCT, the binding signal was -0.163 z-score with RELARELA (p65 homodimer); -1.16 z-score with p50p50 homodimer; -0.532 z-score with p52p52 homodimer; -0.961 z-score in assay [1]; -0.861 z-score in assay [2]; -1.12 z-score with RELB subunit;p50 subunit. Further, the binding signal is -0.766 z-score in the assay with RELB subunit;p52 subunit, -1.1 z-score in [3] and -0.684 z-score in assay [4].

As to AAAGTTGCCCC, the binding signal in the assay with RELARELA (p65 homodimer) stood at 1 z-score; with p50p50 homodimer it was 0.606 z-score; with p52p52 homodimer, 0.147 z-score; in assay [1] it was 0.949 z-score; in [2], 0.337 z-score; in the assay with RELB subunit;p50 subunit, 0.677 z-score. Also, the binding signal with RELB subunit;p52 subunit worked out at 0.595 z-score; in [3], 1.26 z-score; in assay [4] it was 0.617 z-score.

As to GGATGTCCCCC, the binding signal came out at 0.799 z-score with RELARELA (p65 homodimer); 1.11 z-score in the assay with p50p50 homodimer; 1.17 z-score in the assay with p52p52 homodimer; 1.69 z-score in [1]; 1.37 z-score in assay [2]; 1.27 z-score in the assay with RELB subunit;p50 subunit. For the same sequence, the binding signal is 1.47 z-score with RELB subunit;p52 subunit, 1.1 z-score in assay [3] and 1.45 z-score in assay [4].

On to GAATGATCCCC, for which the binding signal was -0.194 z-score in the assay with RELARELA (p65 homodimer); 0.816 z-score with p50p50 homodimer; 0.548 z-score in the assay with p52p52 homodimer; 0.936 z-score in assay [1]; 0.697 z-score in assay [2]; 0.943 z-score with RELB subunit;p50 subunit. Moreover, the binding signal with RELB subunit;p52 subunit is 0.595 z-score; in assay [3], 0.665 z-score; in assay [4] it was 0.409 z-score.

With GAAGTCTTCCC, the binding signal is 0.246 z-score in the assay with RELARELA (p65 homodimer); -0.511 z-score with p50p50 homodimer; -0.37 z-score with p52p52 homodimer; -0.272 z-score in assay [1]; -0.339 z-score in [2]; -0.349 z-score with RELB subunit;p50 subunit. The figures for the binding signal (with RELB subunit;p52 subunit; in assay [3]; in [4]) were -0.537 z-score, 0.175 z-score and -0.174 z-score, respectively.

Take GAAGTTTCCCC: the binding signal with RELARELA (p65 homodimer) was 2.24 z-score; with p50p50 homodimer it was 1.35 z-score; in the assay with p52p52 homodimer it was 2 z-score; in assay [1], 2.3 z-score; in [2] it was 1.99 z-score; in the assay with RELB subunit;p50 subunit it was 2.19 z-score. Further, the figures for the binding signal (in the assay with RELB subunit;p52 subunit; in [3]; in [4]) were 2.19 z-score, 1.89 z-score and 1.71 z-score, respectively.

On to GAGAATACCCC, for which the binding signal with RELARELA (p65 homodimer) worked out at 0.964 z-score; with p50p50 homodimer it was 1.14 z-score; with p52p52 homodimer, 0.914 z-score; in [1] it was 1.24 z-score; in [2] it was 1.18 z-score; with RELB subunit;p50 subunit it was 1.05 z-score. For the same sequence, the values for the binding signal (with RELB subunit;p52 subunit; in assay [3]; in assay [4]) were 1.31 z-score, 1.03 z-score and 0.996 z-score, respectively.
